Experimental data taken from PubChem BioAssay (NCATS).
Records with an inconclusive call do not appear. A number with no mark means an inactive call. Activity calls are given as the source filed them. Calls follow the shape of the dose curve; as a rule, active = well fitted cell-killing curve with a large enough effect; inconclusive = small, poorly fitted or top-dose-only effect, or effect the other way; inactive = flat fitted curve, though single readings scatter.

Tested on: Hek293T
Test: Primary qHTS to identify gynecologic anti-cancer compounds using libraries of approved drugs and bioactive compounds (AID 1345084); also: nearly all actives have a fitted effect of over 55% in size
Conditions: Gynecologic cancer cell panel viability, ATPlite luminescence, 48 h, control line for the selectivity index; series mostly up to 57.5 µM; activity change, negative = cytotoxicity: at the top concentration
Procedure, shortened: (§1)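 48 h compound exposure at 37 C, 5% CO2; five-point qHTS. ATPlite luminescence readout of cell ATP.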
% is scaled to controls: 0 for no effect and ±100 for the full control effect; potency is read from the fitted curve at half-maximal effect.

| Structure (SMILES) | activity change, negative = cytotoxicity | Potency |
| --- | --- | --- |
| O=[N+]([O-])c1cc([N+](=O)[O-])c2ccccc2c1 | 5.31% [at 116 µM] | – |
| Nc1ccc(Sc2ccc(N)cc2)cc1 | -4.63% [at 116 µM] | – |
| CCC1(CCC(C)C)C(=O)NC(=O)NC1=O | 0.54% [at 116 µM] | – |
| CCO/N=C(\CC)C1=C(O)CC(c2c(C)cc(C)cc2C)CC1=O (stereo not drawn) | 6.65% [at 116 µM] | – |
| CO/C=C(/C(=O)OC)c1ccccc1Oc1cc(Oc2ccccc2C#N)ncn1 | – | 17.8 µM (active) |
| O=[N+]([O-])c1c2ccccc2cc2ccccc12 | -9.68% [at 116 µM] | – |
| S=C(SSC(=S)N1CCCCC1)N1CCCCC1 | – | 17.8 µM (active) |
| COc1ccc(C(c2ccc(OC)cc2)C(Cl)(Cl)Cl)cc1 | -11.8% [at 116 µM] | – |
| COc1ccc(N(C(=O)Oc2c(C)cccc2C)c2ccnc(Nc3ccc(N4CCN(C)CC4)cc3)n2)c(OC)c1 | -44.2% | – |
| O=C(O)CNC(=O)c1c(O)c2ccccc2n(Cc2ccccc2)c1=O | 8.84% | – |

Tested on: JEG-3
Test: as above
Conditions: Gynecologic cancer cell panel viability, ATPlite luminescence, 48 h; series mostly up to 57.5 µM; activity change, negative = cytotoxicity: at the top concentration
Procedure, shortened: as §1

| Structure (SMILES) | activity change, negative = cytotoxicity | Potency |
| --- | --- | --- |
| CCCN(CCC)c1c([N+](=O)[O-])cc(S(N)(=O)=O)cc1[N+](=O)[O-] | 6.24% [at 116 µM] | – |
| O=[N+]([O-])c1cc([N+](=O)[O-])c2ccccc2c1 | -3.86% [at 116 µM] | – |
| Nc1ccc(Sc2ccc(N)cc2)cc1 | 7.93% [at 116 µM] | – |
| CCC1(CCC(C)C)C(=O)NC(=O)NC1=O | 0.0333% [at 116 µM] | – |
| CC1(N2CCC(n3c([C@@H]4CCCNC4)nc4ccccc43)CC2)CCCCCCC1 | – | 11.2 µM (active) |
| O=[N+]([O-])c1c2ccccc2cc2ccccc12 | -8.93% [at 116 µM] | – |
| O=C(O)C(Cl)Cl | 7.73% | – |
| COc1ccc(C(c2ccc(OC)cc2)C(Cl)(Cl)Cl)cc1 | -18.7% [at 116 µM] | – |
| COc1ccc(N(C(=O)Oc2c(C)cccc2C)c2ccnc(Nc3ccc(N4CCN(C)CC4)cc3)n2)c(OC)c1 | 15.1% | – |
| CCOCCOC(C)=O | 1.78% [at 116 µM] | – |
| C/C=C(/C)C(=O)O[C@H]1C(C)=C2[C@H]([C@@H]1OC(=O)CCCCCCC)[C@@](C)(OC(C)=O)C[C@H](OC(=O)CCC)[C@@]1(O)[C@H]2OC(=O)[C@@]1(C)O | – | 0.447 µM (active) |
| CC(C)Oc1cccc(NC(=O)c2ccccc2C(F)(F)F)c1 | -16.6% [at 116 µM] | – |

Tested on: OV90
Test: as above
Conditions: Gynecologic cancer cell panel viability, ATPlite luminescence, 48 h; series mostly up to 57.5 µM; activity change, negative = cytotoxicity: at the top concentration
Procedure, shortened: as §1

| Structure (SMILES) | activity change, negative = cytotoxicity | Potency |
| --- | --- | --- |
| O=[N+]([O-])c1cc([N+](=O)[O-])c2ccccc2c1 | 0.0187% [at 116 µM] | – |
| O=c1[nH]c2ccc(Cl)cc2c(N[C@@H]2CN3CCC2CC3)c1-c1nc2ccccc2[nH]1 | – | 5.01 µM (active) |
| Nc1ccc(N=Nc2ccccc2)cc1 | – | 39.8 µM (active) |
| CCC1(CCC(C)C)C(=O)NC(=O)NC1=O | 3.74% [at 116 µM] | – |
| CCO/N=C(\CC)C1=C(O)CC(c2c(C)cc(C)cc2C)CC1=O (stereo not drawn) | 4.39% [at 116 µM] | – |
| CO/C=C(/C(=O)OC)c1ccccc1Oc1cc(Oc2ccccc2C#N)ncn1 | – | 17.8 µM (active) |
| CC1(N2CCC(n3c([C@@H]4CCCNC4)nc4ccccc43)CC2)CCCCCCC1 | – | 12.6 µM (active) |
| O=[N+]([O-])c1c2ccccc2cc2ccccc12 | -6.5% [at 116 µM] | – |
| S=C(SSC(=S)N1CCCCC1)N1CCCCC1 | – | 10 µM (active) |
| O=C(O)C(Cl)Cl | 6.64% | – |
| COc1ccc(N(C(=O)Oc2c(C)cccc2C)c2ccnc(Nc3ccc(N4CCN(C)CC4)cc3)n2)c(OC)c1 | 2.28% | – |
| O=C(O)c1cc(Oc2ccc(C(F)(F)F)cc2Cl)ccc1[N+](=O)[O-] | 4.86% | – |
| CCOCCOC(C)=O | -4.68% [at 116 µM] | – |
| O=C(O)CNC(=O)c1c(O)c2ccccc2n(Cc2ccccc2)c1=O | 7.69% | – |
| CC(C)Oc1cccc(NC(=O)c2ccccc2C(F)(F)F)c1 | – | 31.6 µM (active) |

Tested on: PA-1
Test: as above
Conditions: Gynecologic cancer cell panel viability, ATPlite luminescence, 48 h; series mostly up to 57.5 µM; activity change, negative = cytotoxicity: at the top concentration
Procedure, shortened: as §1

| Structure (SMILES) | activity change, negative = cytotoxicity | Potency |
| --- | --- | --- |
| O=[N+]([O-])c1cc([N+](=O)[O-])c2ccccc2c1 | -3.65% [at 116 µM] | – |
| O=c1[nH]c2ccc(Cl)cc2c(N[C@@H]2CN3CCC2CC3)c1-c1nc2ccccc2[nH]1 | – | 2.24 µM (active) |
| CCC1(CCC(C)C)C(=O)NC(=O)NC1=O | 14.3% [at 116 µM] | – |
| CCO/N=C(\CC)C1=C(O)CC(c2c(C)cc(C)cc2C)CC1=O (stereo not drawn) | -1.84% [at 116 µM] | – |
| CC(C)[C@]12O[C@H]1[C@@H]1O[C@]13[C@]1(O[C@H]1C[C@H]1C4=C(CC[C@@]13C)C(=O)OC4)[C@@H]2O | – | 0.1 µM (active) |
| CC1(N2CCC(n3c([C@@H]4CCCNC4)nc4ccccc43)CC2)CCCCCCC1 | – | 15.8 µM (active) |
| CCNC(=O)C[C@@H]1N=C(c2ccc(Cl)cc2)c2cc(OC)ccc2-n2c(C)nnc21 | – | 0.891 µM (active) |
| O=[N+]([O-])c1c2ccccc2cc2ccccc12 | -4.49% [at 116 µM] | – |
| O=C(O)C(Cl)Cl | 3.32% | – |
| COc1ccc(C(c2ccc(OC)cc2)C(Cl)(Cl)Cl)cc1 | -30.6% [at 116 µM] | – |
| O=C(O)c1cc(Oc2ccc(C(F)(F)F)cc2Cl)ccc1[N+](=O)[O-] | -1.88% | – |
| C/C=C(/C)C(=O)O[C@H]1C(C)=C2[C@H]([C@@H]1OC(=O)CCCCCCC)[C@@](C)(OC(C)=O)C[C@H](OC(=O)CCC)[C@@]1(O)[C@H]2OC(=O)[C@@]1(C)O | – | 0.158 µM (active) |
| O=C(O)CNC(=O)c1c(O)c2ccccc2n(Cc2ccccc2)c1=O | 6.52% | – |

Tested on: SKOV3
Test: as above
Conditions: Gynecologic cancer cell panel viability, ATPlite luminescence, 48 h; series mostly up to 57.5 µM; activity change, negative = cytotoxicity: at the top concentration
Procedure, shortened: as §1

| Structure (SMILES) | activity change, negative = cytotoxicity | Potency |
| --- | --- | --- |
| Nc1ccc(Sc2ccc(N)cc2)cc1 | -3.4% [at 116 µM] | – |
| CCCCCCCCCCCCCCCC[N+](C)(C)C | – | 28.2 µM (active) |
| CCO/N=C(\CC)C1=C(O)CC(c2c(C)cc(C)cc2C)CC1=O (stereo not drawn) | -3.3% [at 116 µM] | – |
| CO/C=C(/C(=O)OC)c1ccccc1Oc1cc(Oc2ccccc2C#N)ncn1 | – | 7.94 µM (active) |
| S=C(SSC(=S)N1CCCCC1)N1CCCCC1 | – | 3.98 µM (active) |
| O=C(O)c1cc(Oc2ccc(C(F)(F)F)cc2Cl)ccc1[N+](=O)[O-] | 3.59% | – |
| CCOCCOC(C)=O | 19.6% [at 116 µM] | – |
| O=C(O)CNC(=O)c1c(O)c2ccccc2n(Cc2ccccc2)c1=O | 21.9% | – |
